PLC-gamma1 inh: PLC-gamma1 (human) inhibition, primary screen | hit rate 0.84% among 370,000 | AID 720700 | P19174 | inhibition, % at 12.2 µM | purified PLC-gamma1, fluorogenic substrate, fluorescence
PLCb3 inh: blocks human PLC-beta3 enzyme activity; inhibition, % at 12.2 µM; Q01970; Purified PLC-beta3, fluorogenic substrate, fluorescence; hit rate 0.18% among 370,000; in the data active means inhibition above about 11%;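 further: 0% = median of compound wells on plate and 100% = full blocker control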
proKLK7 act: activates the human kallikrein-7 zymogen; purified proKLK7, EDANS-DABCYL substrate fluorescence; 100% is mature enzyme control, 0% vehicle; activation, % at 7 µM; hit rate 0.9% among 370,000;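 active means activation above the mean of all tested compounds plus 3 SD, computed per campaign excluding outliers beyond control limits, cut at about 13% in these data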
ADAM10 inh: inhibitors of human ADAM10. AID 720582. O14672. inhibition, % at 7 µM. recombinant ADAM10, EDANS/DABCYL FRET peptide cleavage, 3 h. hit rate 0.62% among 370,000;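 active means inhibition above a per-campaign cutoff equal to the mean of compounds falling between control-based bounds plus 3 SD, cut at about 20% in these data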;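 further: 0% = DMSO wells while the 100% control is not disclosed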
ADAM17 inh: inhibitors of human ADAM17; recombinant ADAM17, EDANS/DABCYL FRET peptide cleavage; inhibition, % at 6.95 µM; hit rate 0.83% among 370,000; AID 720648;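 active means inhibition above the mean of compounds lying between control limits plus 3 SD, set per campaign, cut at about 8.5% in these data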;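 further: 0% = DMSO-only wells as the low control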
Target sequence (P78536 215-824 limits assumed): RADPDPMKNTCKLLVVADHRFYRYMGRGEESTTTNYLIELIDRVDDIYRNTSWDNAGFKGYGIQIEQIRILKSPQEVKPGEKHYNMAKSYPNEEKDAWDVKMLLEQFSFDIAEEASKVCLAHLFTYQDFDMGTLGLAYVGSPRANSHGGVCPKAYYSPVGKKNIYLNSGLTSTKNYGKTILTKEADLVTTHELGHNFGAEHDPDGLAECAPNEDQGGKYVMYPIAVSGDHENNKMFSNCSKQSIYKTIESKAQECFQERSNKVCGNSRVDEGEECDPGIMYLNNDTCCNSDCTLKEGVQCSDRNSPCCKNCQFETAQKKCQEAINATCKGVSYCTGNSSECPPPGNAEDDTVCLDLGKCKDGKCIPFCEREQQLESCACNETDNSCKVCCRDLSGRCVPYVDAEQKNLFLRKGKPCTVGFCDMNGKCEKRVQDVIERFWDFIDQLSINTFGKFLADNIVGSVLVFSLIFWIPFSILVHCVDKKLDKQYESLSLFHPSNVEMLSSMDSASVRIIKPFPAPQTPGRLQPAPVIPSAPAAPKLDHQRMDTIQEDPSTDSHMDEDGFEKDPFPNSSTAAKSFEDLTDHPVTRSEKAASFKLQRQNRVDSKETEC
PLCg1 ctr: inhibits human PLC-gamma1 in PLC-beta3 counter-screen; shares compounds with PLC-gamma1 inh; purified PLC-gamma1, fluorogenic substrate, fluorescence; inhibition, % at 12.3 µM; hit rate 3.1% among 3,300
PLCb3 confirm: confirmation of human PLC-beta3 inhibitors; shares compounds with PLC-gamma1 inh; hit rate 1% among 3,300; purified PLC-beta3, fluorogenic substrate fluorescence; AID 743261; inhibition, % at 12.3 µM; in the data active means inhibition above about 11%
An asterisk follows results filed as active; i = inactive; · = no result given. Hits are enriched below; roughly 2.9% of the tested compounds scored in any of these assays. Unless noted, no stated cut-off is given here; in the data, active means inhibition above about 9.5%; inactive means the rest.

SMILES | PLC-gamma1 inh | PLCb3 inh | proKLK7 act | ADAM10 inh | ADAM17 inh | PLCg1 ctr | PLCb3 confirm
COc1ccccc1/C=C(/C(=O)OCC(=O)NCc1ccccc1)c1ccccc1 | 13* | 12* | 0 | 19 | 8 | -1 | -2
NC(N)=N/N=C/c1ccc(OCc2ccccc2)c(OCc2ccccc2)c1 | 12* | -4 | 0 | 14 | 8 | 4 | 4
COc1cccc(CN2C(=O)N(C(C)C)C(N(O)C(=O)NC(C)C)C2(C)C)c1OC (stereo not given) | 14* | 15* | 0 | 2 | 4 | 4 | 5
CNC(=O)NC1CCCc2ccccc21 (stereo not given) | 11* | 1 | 0 | 8 | 5 | 3 | 4
COC(=O)C1CN(Cc2cn(Cc3ccc(F)cc3)nn2)CCS(=O)(=O)N1Cc1ccc(OC)cc1 (stereo not given) | 1 | 3 | 0 | 7 | 3 | · | ·
CN(C)S(=O)(=O)c1cccc(NC(=O)c2cccc(N3C(=O)CCC3=O)c2)c1 | 1 | -4 | 1 | 0 | 2 | · | ·
O=C(NCCc1ccccc1)OCc1cn(Cc2cccc(Cl)c2)nn1 | -3 | 0 | 0 | 7 | 0 | · | ·
CC(C)C[C@H](NC(=O)c1ccc(OC2CCN(C(=O)C3CC3)CC2)cc1)C(N)=O | 9.7* | -4 | 0 | -1 | -9 | -2 | -5
Cc1noc(C)c1C(=O)OC(C)C(=O)N(C)c1ccccc1 (stereo not given) | 2 | -1 | 0 | -9 | -4 | · | ·
O=Cc1cc(N=Nc2ccc(S(=O)(=O)O)cc2)ccc1O | 14* | -8 | 0 | -6 | -1 | 16* | 0
Fc1ccc(-c2nc3c4ccccc4ccn3c2Cc2ccsc2)cc1 | -15 | -21 | -1 | -34 | -7 | · | ·
CN(C)c1nc2c(c(=O)[nH]c(=O)n2C)n1Cc1ccccc1Br | 11* | 11 | 0 | 11 | 1 | -4 | -2
Cc1ccc(N2CC(C(=O)NCc3nnnn3-c3ccc(C)c(C)c3)CC2=O)cc1 (stereo not given) | 1 | -10 | 0 | -9 | 5 | · | ·
O=C(Nc1nnc(-c2cccs2)o1)c1cc(-c2ccccc2)nc2ccccc12 | -2 | -4 | 0 | 14 | 4 | · | ·
COc1ccc(OCC(=O)N2CCCC(Nc3ccc(C)c(C)c3)C2)cc1 (stereo not given) | 1 | 0 | 0 | -4 | 2 | · | ·
CCN(CC)CCn1c(=S)[nH]c2cc(C(=O)NCc3ccccc3Cl)ccc2c1=O | -12 | -25 | 2 | -40 | -13 | · | ·
c1ccc(C2[C@H]3CN(CC4CCCCC4)[C@H](c4ccccc4)C34CC2(c2cccnc2)C4)cc1 (stereo not given in full) | -2 | -1 | 0 | -4 | 0 | · | ·
CCOc1ccc(C(=O)Oc2cc(C)[nH]c(=O)c2[N+](=O)[O-])cc1OCC | 10* | 2 | 0 | 5 | 4 | 6 | 4
CS(=O)(=O)N1CCN(CC2CC3C=CC2C3)CC1 (stereo not given) | 10.0* | -1 | -1 | 0 | -1 | -3 | -1
CN1CCC(NCCC(c2ccc(F)cc2)c2ccc(Cl)cc2)CC1 (stereo not given) | 10* | 4 | 1 | 1 | -1 | -5 | 1
COc1ccc(/C=C2\CCC(C3CCCC3)C2=O)cc1 (stereo not given) | 10.0* | -5 | 0 | -12 | -2 | 2 | 4
CCOc1ccccc1N/C=C(\C#N)c1nc2ccccc2n1C | 9.6* | 3 | 0 | 2 | 3 | -5 | -8
OC(COC1CCCCC1)CN1CCN(c2ccccc2)CC1 (stereo not given) | 13* | 6 | 0 | 9 | 3 | -7 | -3
O=C(Nc1nc(-c2ccc(F)cc2)cs1)C1CCCO1 (stereo not given) | 12* | 3 | 0 | 5 | 2 | -3 | -2
Cc1c(CC(=O)NCCC(C)C)c(=O)oc2cc3c(cc12)CCC(C)(C)O3 | -13 | -23 | -4 | -185 | -72 | · | ·
SMILES | PLC-gamma1 inh | PLCb3 inh | proKLK7 act | ADAM10 inh | ADAM17 inh | PLCg1 ctr | PLCb3 confirm
CCCCOc1ccc(C(=O)NC2CCCCN(Cc3cccc(C(F)(F)F)c3)C2=O)cc1 (stereo not given) | 10* | 6 | 0 | 5 | 1 | 3 | 2
NC(=O)C1CCN(CC(=O)NC(=O)NC2CCCC2)CC1 | 2 | -3 | 0 | 11 | -4 | · | ·
CS(=O)(=O)N(CC(=O)NCc1ccccc1)Cc1ccc(Cl)cc1 | 2 | 5 | 1 | -1 | -2 | · | ·
CCn1cc(C(=O)O)c(=O)c2cnc(N3CCN(C(=S)NC(=O)c4ccc(F)c(F)c4)CC3)nc21 | 4 | -8 | 0 | 9 | -5 | · | ·
C=CCN(Cc1ccc(Cl)s1)C(=O)c1ccc(F)c(S(=O)(=O)N2CCOCC2)c1 | 80* | 5 | 0 | 6 | 1 | 0 | -3
Cc1ccccc1-n1c(SC(C)C(N)=O)nnc1-c1cccnc1 (stereo not given) | 11* | 2 | 1 | -4 | 1 | -2 | 1
O=c1cc(-c2ccccc2)nc(SCCOc2ccccc2Cl)[nH]1 | 12* | 0 | 0 | 13 | 4 | -3 | -10
COc1ccc(NC(=O)c2cc(S(=O)(=O)NCC3COc4ccccc4O3)ccc2F)cc1 (stereo not given) | 2 | 4 | 0 | 12 | 6 | · | ·
CC(C)(C)c1csc(NC(=O)c2ccccc2O)n1 | -148 | -186 | 7 | i | -211 | · | ·
COC(=O)C1=C(C)N(Cc2ccccc2)C(=S)N[C@H]1c1ccc(Br)cc1 | 1 | -3 | 1 | 6 | 1 | · | ·
N=C(N)SCc1cn(-c2ccccc2)nc1-c1ccc(Br)cc1 | 9.5* | 5 | 0 | 2 | 0 | 7 | 1
CC(C)C1COC(c2cccn2Cc2ccccc2Cl)=N1 (stereo not given) | 0 | 2 | 0 | -3 | 2 | · | ·
COC(=O)c1cccc(CC2(C)C(=O)Nc3cc(-c4ccccc4Cl)ccc32)c1 (stereo not given) | 14* | 8 | 0 | 13 | 7 | -1 | 0
